{
  "source": "paper PMC5540273",
  "about": "(PLoS ONE, 2017);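 further: KINOMEscan kinase panel screen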",
  "data": [
    {"system": "BRAF", "settings": "concentration: 1 μM, replicates: in singlicate; n = 1", "units": {"%Inh": "%"}, "values": [
      {"smiles": "CN1C(=O)C(Nc2ccc(Cl)c(C(=O)O)c2)=C(c2ccc(Cl)cc2)C1=O", "note": "[SB-404290]", "%Inh": 0},
      {"smiles": "Cc1cccc(-c2nc(-c3ccc(S(C)(=O)=O)cc3)sc2-c2ccnc(NCCc3ccccc3)c2)c1", "%Inh": 95.8},
      {"smiles": "COc1cccc(-c2cc(-c3c[nH]nc3-c3ccccn3)ccn2)c1", "note": "[GW680338]", "%Inh": 12},
      {"smiles": "Cl.NC(=O)c1cccc(Nc2nccc(Nc3ccc(Oc4cccc(Cl)c4)c(Cl)c3)n2)c1", "note": "[GW659008]", "%Inh": 0},
      {"smiles": "Cn1ccc2ncnc(Oc3ccc(NC(=O)Nc4ccccc4)cc3)c21", "%Inh": 0},
      {"smiles": "Cc1ccc(C(=O)Nc2ccc(Nc3ccnc4cc(-c5ccccn5)ccc34)cc2O)cc1.Cl", "note": "[GW440146]", "%Inh": 0},
      {"smiles": "Cc1c(O)cccc1Nc1ccnc2ccc(C(F)(F)F)cc12.Cl", "note": "[GW466413]", "%Inh": 69},
      {"smiles": "CC(C)(C)c1ccc(C(=O)Nc2cn3cc(-c4cccnc4)ccc3n2)cc1", "%Inh": 0},
      {"smiles": "CC1=C(C(=O)Nc2cc3cn[nH]c3cc2F)C(c2ccc(C(F)(F)F)cc2)CC(=O)N1", "note": "(stereo not shown) [GSK429286]", "%Inh": 7},
      {"smiles": "Cl.c1ccc(-c2n[nH]cc2-c2ccnc(-c3ccc(CN4CCOCC4)cc3)c2)nc1", "note": "[GW776245]", "%Inh": 16},
      {"smiles": "Cc1cccc(-c2cc(Nc3ccncc3)c3ccccc3n2)n1", "note": "[GSK223675]", "%Inh": 0},
      {"smiles": "Cc1cccc(-c2nc(Nc3ccncc3)c3ccccc3n2)n1", "note": "[GW855857]", "%Inh": 0},
      {"smiles": "COc1ccc2nc(-c3cccc(C)n3)nc(Nc3ccncc3)c2c1", "note": "[GSK204919]", "%Inh": 0},
      {"smiles": "COc1ccc(C2=C(Nc3cccc(C(=O)O)c3)C(=O)NC2=O)cc1", "note": "[SB-390765]", "%Inh": 9},
      {"smiles": "COc1ccc(Nc2nccc(-c3cccc(NC(=O)c4cc5cc(F)ccc5[nH]4)c3)n2)cc1", "note": "[GSK1229782]", "%Inh": 0},
      {"smiles": "CCCc1ccc(S(=O)(=O)NC2CCN(c3ccnc(Nc4ccc(F)cc4)n3)C2)cc1", "note": "(stereo not shown) [GSK1379715]", "%Inh": 0},
      {"smiles": "CC(=O)Nc1nc2cnc(Nc3cc(NC(=O)c4cccc(CCC#N)c4)ccc3C)nc2s1", "%Inh": 97.7},
      {"smiles": "Cc1ccc(NC(=O)Nc2cc(C(C)(C)C)nn2-c2ccccc2)cc1", "note": "[GSK1014915]", "%Inh": 74},
      {"smiles": "Cc1cccc(-c2nc(Nc3ccc4[nH]ncc4c3)c3ccccc3n2)n1", "note": "[GW857175]", "%Inh": 16},
      {"smiles": "Cc1cccc(-c2nc(C)cc(Nc3ccncc3)n2)n1", "note": "[GSK257997]", "%Inh": 0},
      {"smiles": "CS(=O)(=O)c1ccc(-c2nc3n(c2-c2ccncc2)CCC3)cc1", "note": "[SKF-105942]", "%Inh": 0},
      {"smiles": "O=C(Nc1ccc2c(c1)OCO2)NC1CCN(c2ccnc(Nc3ccc(F)cc3)n2)C1", "note": "(stereo not shown) [GSK1379724]", "%Inh": 1},
      {"smiles": "O=c1cc(N2CCOCC2)nc2n(Cc3cccc(Cl)c3Cl)ccn12", "note": "[GSK2286295]", "%Inh": 0},
      {"smiles": "COC(=O)c1c(-c2ccccc2)c2cc(OC)ccc2c(=O)n1Cc1ccccc1", "%Inh": 89},
      {"smiles": "O=C(Nc1ccccc1)Nc1cccc(Oc2ccc3nccn3n2)c1", "%Inh": 24},
      {"smiles": "Fc1cc(Cl)ccc1Nc1ccnc2cc(I)ccc12", "note": "[GW551191]", "%Inh": 12},
      {"smiles": "Cc1ccc(NC(=O)Nc2cccc(Cl)c2)cc1-c1ccc(C(=O)Nc2ccncc2)cc1", "note": "[GSK1398468]", "%Inh": 67},
      {"smiles": "O=C(O)COc1ncnc2cc(-c3ccc4[nH]ncc4c3)sc12", "%Inh": 19},
      {"smiles": "Cn1ccc2ncnc(Oc3cccc(C(=O)Nc4ccccc4)c3)c21", "%Inh": 0},
      {"smiles": "Cc1ccccc1-n1cnc2c(N)ncnc21", "note": "[SKF-97510]", "%Inh": 0},
      {"smiles": "COc1cc2ncnc(Nc3ccc4nc(-c5ccccc5)[nH]c4c3)c2cc1OC.Cl", "note": "[GW282450]", "%Inh": 0},
      {"smiles": "Cl.O=C(Nc1cccc(-c2nn3ncccc3c2-c2ccnc(Nc3cccnc3)n2)c1)c1c(F)cccc1F", "note": "[GSK312879]", "%Inh": 91.6},
      {"smiles": "NC(=O)c1nnc2ccccc2c1N", "%Inh": 23},
      {"smiles": "CN(C)CCN(C)C(=O)c1cc(-c2ccncc2)c(-c2ccc(Cl)c(O)c2)o1.Cl.Cl", "note": "[SB-710397]", "%Inh": 94.5}
    ]}
  ]
}
